This passage reports AC50 and outcome results from PubChem BioAssay (EPA / NIEHS).

Settings in all cases: mRNA level, 48 h; actives raise or lower the signal
Read-out in assay [1]: Early growth response protein 1 (EGR1) transcription factor, EGR1 (gene 1958)
The assay is described as follows: LTEA_HepaRG_EGR1: Life Technologies and Expression Analysis (LTEA) Assay for Early growth response protein 1 (EGR1) transcription factor using HepaRG (AID 2283490). The essentials:
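Read-out is EGR1 mRNA level by qRT-PCR, normalized to three housekeeping genes and analysed for gain or loss of signal against 0.5% DMSO. Source cells: human HepaRG, treated 48 h at up to 100 uM in half-log dilutions.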

Read-out in assay [2]: Ezrin (EZR), EZR (gene 7430)
Briefly: LTEA_HepaRG_EZR: Life Technologies and Expression Analysis (LTEA) Assay for Ezrin (EZR) using HepaRG (AID 2283491). The method, boiled down:
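HepaRG, 48 h chemical exposure, 8-pt half-log series from 100 uM, 0.5% DMSO vehicle, duplicates. Read-out: EZR mRNA by TaqMan qRT-PCR (Fluidigm array), housekeeping-normalized; bidirectional curve fit vs DMSO baseline.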

Read-out in assay [3]: Cytochrome P450 3A7 (Homo sapiens) (UniProt P24462)
The assay is described as follows: LTEA_HepaRG_CYP3A7: Life Technologies and Expression Analysis (LTEA) Assay for CYP3A7 using HepaRG (AID 2283492). The method, boiled down:
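Differentiated HepaRG cells in serum-free induction medium exposed 48 h in duplicate to 8-point half-log series from 100 uM top in 0.5% DMSO. CYP3A7 mRNA by qRT-PCR, normalized to ACTB/GAPDH/POLR2A, bidirectional fit versus DMSO.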

Read-out in a further assay: CYP3A5 (gene 1577)
The assay is described as follows: LTEA_HepaRG_CYP3A5: Life Technologies and Expression Analysis (LTEA) Assay for CYP3A5 using HepaRG (AID 2283493). The essentials: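 HepaRG plated 48 h, switched to serum-free induction medium, chemicals added 48 h (max 100 uM, half-log, 0.5% DMSO). RNA isolated; CYP3A5 by TaqMan qRT-PCR. Gain/loss vs DMSO.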

Read-out in assay [4]: Fatty Acid-Binding Protein 1 (FABP1), FABP1 (gene 2168)
Briefly: LTEA_HepaRG_FABP1: Life Technologies and Expression Analysis (LTEA) Assay for Fatty Acid-Binding Protein 1 (FABP1) using HepaRG (AID 2283494). The essentials:
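HepaRG, 48 h post-plating switched to serum-free induction medium, then dosed 48 h (duplicate, 8 pts, ≤100 uM, 0.5% DMSO). RNA → Fluidigm TaqMan qRT-PCR, FABP1 normed to ACTB/GAPDH/POLR2A. Bidirectional curve fit vs DMSO.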

Read-out in assay [5]: Cytochrome P450 4A22 (Homo sapiens) (UniProt Q5TCH4)
Briefly: LTEA_HepaRG_CYP4A22: Life Technologies and Expression Analysis (LTEA) Assay for Cytochrome P450 4A22 (CYP4A22) using HepaRG (AID 2283495). The essentials: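 Differentiated HepaRG cells in serum-free induction medium exposed 48 h in duplicate to eight half-log concentrations up to 100 uM in 0.5% DMSO. CYP4A22 mRNA quantified by TaqMan qRT-PCR, normalized to ACTB, GAPDH and POLR2A; bidirectional fit versus DMSO.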

Read-out in assay [6]: Cytochrome P450 7A1 (Homo sapiens) (UniProt P22680)
The assay is described as follows: LTEA_HepaRG_CYP7A1: Life Technologies and Expression Analysis (LTEA) Assay for Cytochrome P450 7A1 (CYP7A1) using HepaRG (AID 2283496). The method, boiled down:
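HepaRG cells plated 48 h, then switched to serum-free induction medium and exposed in duplicate for 48 h to 8-point half-log series from 100 uM in 0.5% DMSO. CYP7A1 mRNA by qRT-PCR (TaqMan), normalized to ACTB/GAPDH/POLR2A; bidirectional fit versus DMSO.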

Read-out in assay [7]: Glutathione S-Transferase (GSTA2), GSTA2 (gene 2939)
Briefly: LTEA_HepaRG_GSTA2: Life Technologies and Expression Analysis (LTEA) Assay for Glutathione S-Transferase (GSTA2) using HepaRG (AID 2283497). The essentials: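 HepaRG, 48 h dosing, 8-pt half-log CRC from 100 uM, 0.5% DMSO vehicle, n=2; RNA → Fluidigm TaqMan qRT-PCR; GSTA2 vs ACTB/GAPDH/POLR2A; gain/loss fit vs DMSO.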

Read-out in assay [8]: Glutamate-cysteine ligase catalytic (GCLC), GCLC (gene 2729)
Briefly: LTEA_HepaRG_GCLC: Life Technologies and Expression Analysis (LTEA) Assay for Glutamate-cysteine ligase catalytic (GCLC) using HepaRG (AID 2283498). The essentials:
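Read-out is GCLC transcript level by Fluidigm-based TaqMan qRT-PCR, normalized to three housekeeping genes and fitted in both directions relative to 0.5% DMSO. Human HepaRG cells received chemicals for 48 h, up to 100 uM.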

Read-out in assay [9]: Glutamate-cysteine ligase regulatory (GCLM), GCLM (gene 2730)
Briefly: LTEA_HepaRG_GCLM: Life Technologies and Expression Analysis (LTEA) Assay for Glutamate-cysteine ligase regulatory (GCLM) using HepaRG (AID 2283500). The method, boiled down: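 Cells were plated, cultured 48 h, switched to serum-free induction medium, then dosed in duplicate for 48 h at eight half-log concentrations up to 100 uM. RNA was then profiled by qRT-PCR; gain or loss versus DMSO was fitted.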

Read-out in assay [10]: Glutathione S-transferase M3 (GSTM3), GSTM3 (gene 2947)
Briefly: LTEA_HepaRG_GSTM3: Life Technologies and Expression Analysis (LTEA) Assay for Glutathione S-transferase M3 (GSTM3) using HepaRG (AID 2283501). The method, boiled down:
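Differentiated human HepaRG cells were exposed in duplicate for 48 h in serum-free induction medium, 8 points from 100 uM top in half-log steps, 0.5% DMSO. GSTM3 mRNA was measured by TaqMan qRT-PCR, normalized to ACTB, GAPDH and POLR2A; bidirectional fit versus DMSO.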

Read-out in assay [11]: Hypoxia-inducible factor 1-alpha (Homo sapiens) (UniProt Q16665)
Briefly: LTEA_HepaRG_HIF1A: Life Technologies and Expression Analysis (LTEA) Assay for Hypoxia-inducible factor 1 (HIF1A) Trancription factor using HepaRG (AID 2283503). The essentials: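 Differentiated HepaRG cells in serum-free induction medium exposed 48 h, in duplicate, to 8-point half-log series from 100 uM in 0.5% DMSO. HIF1A mRNA measured by TaqMan qRT-PCR, normalized to ACTB/GAPDH/POLR2A, fitted bidirectionally versus DMSO.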

Read-out in assay [12]: 3-Hydroxy-3-Methylglutaryl-CoA Synthase 2 (HMGCS2), HMGCS2 (gene 3158)
The assay is described as follows: LTEA_HepaRG_HMGCS2: Life Technologies and Expression Analysis (LTEA) Assay for 3-Hydroxy-3-Methylglutaryl-CoA Synthase 2 (HMGCS2) using HepaRG (AID 2283504). The method, boiled down:
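Human HepaRG cells in serum-free induction medium were exposed in duplicate for 48 h to 8-point half-log series from 100 uM top in 0.5% DMSO. HMGCS2 mRNA measured by TaqMan qRT-PCR, normalised to ACTB, GAPDH, POLR2A; bidirectional fit versus DMSO.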

Read-out in a further assay: HGF (gene 3082)
Briefly: LTEA_HepaRG_HGF: Life Technologies and Expression Analysis (LTEA) Assay for Hepatocyte Growth Facto (HGF) using HepaRG (AID 2283505). The method, boiled down: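 Differentiated HepaRG cells in serum-free induction medium exposed 48 h in duplicate, 8 half-log concentrations from 100 uM in 0.5% DMSO. HGF mRNA by qRT-PCR, normalised to ACTB, GAPDH, POLR2A; bidirectional fitting.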

Read-out in assay [13]: Insulin Like Growth Factor 1 (IGF1), IGF1 (gene 3479)
The assay is described as follows: LTEA_HepaRG_IGF1: Life Technologies and Expression Analysis (LTEA) Assay for Insulin Like Growth Factor 1 (IGF1) using HepaRG (AID 2283506). The method, boiled down:
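HepaRG, plated 48 h, then switched to serum-free induction media; test chemical 8-pt half-log from 100 uM (0.5% DMSO), duplicate, 48 h. Lysis in RLT, TaqMan qRT-PCR, norm. ACTB/GAPDH/POLR2A. Bidirectional fit vs DMSO.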

Read-out in assay [14]: Intercellular Adhesion Molecule 1 (ICAM1), ICAM1 (gene 3383)
Briefly: LTEA_HepaRG_ICAM1: Life Technologies and Expression Analysis (LTEA) Assay for Intercellular Adhesion Molecule 1 (ICAM1) using HepaRG (AID 2283507). The method, boiled down: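 Differentiated human HepaRG cells in serum-free induction medium exposed 48 h in duplicate to 8 half-log concentrations (top 100 uM, 0.5% DMSO). ICAM1 mRNA quantified by TaqMan qRT-PCR, normalized to ACTB, GAPDH and POLR2A; bidirectional fitting versus DMSO.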

Read-out in assay [15]: Insulin-like growth factor-binding protein 1 (IGFBP1), IGFBP1 (gene 3484)
Briefly: LTEA_HepaRG_IGFBP1: Life Technologies and Expression Analysis (LTEA) Assay for Insulin-like growth factor-binding protein 1 (IGFBP1) using HepaRG (AID 2283508). The essentials: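 HepaRG cells, plated 48 h then switched to serum-free induction medium, exposed in duplicate for 48 h to 8-point half-log series from 100 uM in 0.5% DMSO. mRNA measured by qRT-PCR, normalized to ACTB/GAPDH/POLR2A; bidirectional fit versus DMSO.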

Read-out in assay [16]: Interleukin 6 (IL6), IL6 (gene 3569)
The assay is described as follows: LTEA_HepaRG_IL6: Life Technologies and Expression Analysis (LTEA) Assay for Interleukin 6 (IL6) using HepaRG (AID 2283509). The essentials: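 HepaRG, ~100,000 cells/well, 48 h pre-culture; serum-free induction medium; cmpd 8-pt half-log from 100 uM, 0.5% DMSO, duplicate, 48 h. Lysis in RLT, TaqMan qRT-PCR; gain or loss vs DMSO.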

Read-out in assay [17]: growth arrest and DNA damage 45 (GADD45G), GADD45G (gene 10912)
The assay is described as follows: LTEA_HepaRG_GADD45G: Life Technologies and Expression Analysis (LTEA) Assay for growth arrest and DNA damage 45 (GADD45G) using HepaRG (AID 2283499). The essentials:
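Differentiated human HepaRG cells, 48 h post-plating, exposed 48 h in serum-free induction medium to 8 half-log concentrations (top 100 uM, 0.5% DMSO) in duplicate. GADD45G mRNA measured by Fluidigm TaqMan qRT-PCR, normalized to ACTB, GAPDH, POLR2A; bidirectional fit versus DMSO.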

The source made the active and inactive calls. Rule for the calls: active = hit-call score of the fitted dose curve at least 0.9, where 1 is the maximum; inactive = score below 0.9.

What is called AC50 is the concentration at which the activity in the assay is half-maximal.

Cytochrome P450 3A7 (Homo sapiens), sequence (P24462 whole entry, looked up): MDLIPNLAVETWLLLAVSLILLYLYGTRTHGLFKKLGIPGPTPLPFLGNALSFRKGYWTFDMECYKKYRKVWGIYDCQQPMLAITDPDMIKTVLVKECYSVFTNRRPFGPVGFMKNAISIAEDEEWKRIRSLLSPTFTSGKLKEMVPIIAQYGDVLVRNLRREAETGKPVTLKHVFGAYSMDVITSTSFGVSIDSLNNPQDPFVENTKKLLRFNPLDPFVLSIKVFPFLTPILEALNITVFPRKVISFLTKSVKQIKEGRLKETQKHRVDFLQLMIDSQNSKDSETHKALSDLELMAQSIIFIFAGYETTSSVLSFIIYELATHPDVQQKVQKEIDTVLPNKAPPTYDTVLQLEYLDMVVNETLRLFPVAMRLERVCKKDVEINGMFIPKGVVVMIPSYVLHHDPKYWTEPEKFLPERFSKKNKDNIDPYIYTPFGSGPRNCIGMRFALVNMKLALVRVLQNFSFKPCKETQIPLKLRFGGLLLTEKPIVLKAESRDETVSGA
Hypoxia-inducible factor 1-alpha (Homo sapiens), sequence (Q16665 whole entry, looked up): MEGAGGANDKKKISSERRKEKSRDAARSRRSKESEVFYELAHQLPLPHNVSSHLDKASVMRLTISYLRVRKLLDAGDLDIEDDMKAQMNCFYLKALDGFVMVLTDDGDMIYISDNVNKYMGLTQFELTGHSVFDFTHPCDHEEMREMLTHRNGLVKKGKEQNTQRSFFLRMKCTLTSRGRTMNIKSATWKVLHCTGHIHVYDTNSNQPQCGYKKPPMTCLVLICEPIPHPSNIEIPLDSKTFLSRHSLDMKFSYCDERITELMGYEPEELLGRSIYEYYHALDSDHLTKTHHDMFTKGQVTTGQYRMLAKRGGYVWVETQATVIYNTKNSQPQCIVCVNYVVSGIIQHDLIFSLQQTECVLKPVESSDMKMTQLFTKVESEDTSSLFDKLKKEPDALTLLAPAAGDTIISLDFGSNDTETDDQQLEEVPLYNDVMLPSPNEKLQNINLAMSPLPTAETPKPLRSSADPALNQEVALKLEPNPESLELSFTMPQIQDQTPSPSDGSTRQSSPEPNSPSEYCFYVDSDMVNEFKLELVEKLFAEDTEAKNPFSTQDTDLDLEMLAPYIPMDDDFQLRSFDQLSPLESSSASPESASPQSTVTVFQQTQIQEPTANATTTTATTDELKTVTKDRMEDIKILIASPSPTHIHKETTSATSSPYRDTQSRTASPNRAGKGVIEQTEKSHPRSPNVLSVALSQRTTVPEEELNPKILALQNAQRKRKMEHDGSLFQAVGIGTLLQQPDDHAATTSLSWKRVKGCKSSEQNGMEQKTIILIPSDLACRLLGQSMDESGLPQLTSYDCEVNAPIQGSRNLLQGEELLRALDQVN

For the compound `CCOP(=O)(OCC)Oc1nc(Cl)c(Cl)cc1Cl`, the AC50 in [1] is 83.4 µM (active); in [3], 92.1 µM (active); in assay [4], 82.6 µM (active); in assay [5], 90.1 µM (active); in [6] it was 83.8 µM (active); in assay [7], 75.5 µM (active). The figures for the AC50 in [8], in [11] and in [12] were 84.1 µM (active), 49.8 µM (active) and 84.8 µM (active), respectively. For the same compound, the compound was classed as inactive (in [2]; in the assay with CYP3A5 (gene 1577); in [9]; in [10]; with HGF (gene 3082); in assay [13]). Also, the call in assay [14], in [15] and in assay [16] was inactive.

Take `CN/C(=N\[N+](=O)[O-])NCc1cnc(Cl)s1`: the call (in assay [1]; in assay [2]; in assay [3]; in the assay with CYP3A5 (gene 1577); in assay [5]; in assay [7]) was inactive. The compound was called inactive in assay [8], in [17], in [9], in assay [10], in [11] and in assay [12]. The result (with HGF (gene 3082); in assay [13]; in assay [14]; in [15]; in [16]) was inactive. Besides, the AC50 was 33.4 µM (active) in assay [4] and 50 µM (active) in assay [6].

On to `COc1cc(Cl)c(OC)cc1Cl`, for which the result (in assay [1]; in assay [2]; with CYP3A5 (gene 1577); in assay [4]; in [5]; in [6]) was inactive. Besides, the compound was called inactive in [7], in [8], in assay [17], in assay [9], in [10] and in [12]. In addition, the call (with HGF (gene 3082); in assay [13]; in assay [14]; in assay [15]; in [16]) was inactive. Moreover, the AC50 in assay [3] is 8.31 µM (active).

Consider `Cc1cc(C)nc(Nc2ccccc2)n1`, for which the outcome (in [1]; in [2]; in assay [3]; in the assay with CYP3A5 (gene 1577); in [4]; in assay [5]) was inactive. Further, the outcome in assay [7], in [8], in [17], in [9], in assay [10] and in [11] was inactive. Besides, the result (in assay [12]; with HGF (gene 3082); in assay [13]; in [14]; in assay [15]; in assay [16]) was inactive. Also, the AC50 in assay [6] was 3.4 µM (active).
